Experimental data published in PubChem BioAssay AID602412 (Johns Hopkins Ion Channel Center, 2012).
This is one part of the list. Calls of active or inactive are those of the source.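 How the source made its calls: active means calcium signal rise, corrected for plate position, at least 3 library SD high, with starting brightness within 5 such deviations; inactive means the rest.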

Molecular target: Mas-related G-protein coupled receptor member X1 (Homo sapiens) (UniProt Q96LB2)
Experiment: activators of human MrgX1 calcium signaling – HEK293 cells, Fluo-4 calcium flux, confirmation (AID 602412)
Details: MrgX1-HEK293, Fluo-4 calcium fluorescence, FDSS, at 10 µM; hits give high values

Mas-related G-protein coupled receptor member X1 (Homo sapiens), sequence (Q96LB2 whole entry, looked up): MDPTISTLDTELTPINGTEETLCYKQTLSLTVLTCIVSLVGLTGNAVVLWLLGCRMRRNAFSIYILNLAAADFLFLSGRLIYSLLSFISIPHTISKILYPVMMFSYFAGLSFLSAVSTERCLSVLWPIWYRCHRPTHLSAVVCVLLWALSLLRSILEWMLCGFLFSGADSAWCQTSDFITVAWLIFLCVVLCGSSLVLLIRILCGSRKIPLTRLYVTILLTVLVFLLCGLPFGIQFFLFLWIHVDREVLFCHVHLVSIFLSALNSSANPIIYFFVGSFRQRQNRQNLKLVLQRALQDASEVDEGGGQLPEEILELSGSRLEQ

COc1ccc(OC)c(C(=O)c2ccc(Cl)cc2)c1
outcome: inactive

CCCc1[nH]nc2c1C(c1ccc(Br)s1)C(C#N)=C(N)O2 (centres undefined)
activation: 141% (active)

OCc1ccc(OCCCOc2cccc3cccnc23)cc1
outcome: inactive

O=C(Nc1nnc(-c2ccccc2)o1)c1cc(-c2cccs2)nc2ccccc12
activation: 141% (active)

O=c1c2cc(Br)ccc2nc(-c2cccc(Cl)c2)n1O
activation: 415% (active)

O=C(CC(O)(C(F)(F)F)C(F)(F)F)Nc1ccc(Cl)c(Cl)c1
activation: 242% (active)

CCCCC(=O)NNC(=S)NC(=O)C(c1ccccc1)c1ccccc1
outcome: inactive

N=C(N)SCc1cccc2ccccc12
activation: 199% (active)

Cc1ccc(-n2[nH]c(C)c(/C=N/N3C(=O)c4cccc5cccc(c45)C3=O)c2=O)cc1
activation: 601% (active)

COc1ccc(C(=O)NC(=S)NNC(=O)CCc2ccccc2)cc1
activation: 595% (active)

COc1ccc(C(=O)NC(=S)NNC(=O)c2c(-c3ccccc3)noc2C)cc1
activation: 506% (active)

CC1(C(=O)O)CCC(C(=O)Nc2ccc(Cl)c(Cl)c2)C1(C)C (centres undefined)
activation: 149% (active)

CC(=O)OC(C)C[N+](C)(C)C (centres undefined)
activation: 483% (active)

CCCc1nc2c(c(=O)c3ccccc3n2C)c(=O)n1C1CCCCCC1
activation: 149% (active)

CCOC(=O)c1[nH]c2ccc(C)cc2c1N=C(C)N(C)C
activation: 185% (active)

COc1ccc(Nc2nc(-c3cccnc3)nc3ccccc23)cn1
activation: 127% (active)

CCCc1cc(=S)n2c([nH]c3ccccc32)c1C#N
activation: 266% (active)

O=C1C(=O)N(CC2COc3ccccc3O2)c2ccccc21 (centres undefined)
activation: 226% (active)

Cc1ccc(NC2(C#N)C(=O)Nc3ccccc32)cc1 (centres undefined)
activation: 191% (active)

CCN(CC)c1ccc2oc(=O)c(C)nc2c1
outcome: inactive

O=C1Cc2ccccc2Sc2ccc(Cl)cc21
activation: 104% (active)

COc1ccccc1N(CC(=O)N1CCCCC1)S(=O)(=O)c1ccccc1
activation: 356% (active)

Cc1ccnc(-n2sc3ccccc3c2=O)n1
activation: 170% (active)

CC(C)(C)Nc1c(-c2cccs2)nc2ccccn12
activation: 181% (active)

COc1ccc2c(c1)OC(O)(C(F)(F)C(F)F)CC2=O (centres undefined)
activation: 373% (active)

CC1CCCCN1S(=O)(=O)c1ccc(C(=O)Nc2nnc(-c3cccs3)o2)cc1 (centres undefined)
activation: 88.3% (active)

Cc1nc(C)c(-c2csc(NCCc3ccccc3)n2)s1
activation: 170% (active)

Cc1c(C)c2c(OCC(=O)N[C@@H](C(=O)O)c3ccccc3)cc3c(c2oc1=O)CCC(C)(C)O3
outcome: inactive

Cc1cc2oc3ccc(NCCC4CCCN4C)cc3c(=O)c2cc1C (centres undefined)
activation: 311% (active)

Cc1[nH][nH]c(=O)c1C(c1ccc(-c2ccc(Cl)cc2)o1)c1c(C)[nH][nH]c1=O
activation: 187% (active)

CC(Oc1ccc2ccccc2c1)C(=O)NNC(=S)NC(=O)c1ccco1 (centres undefined)
activation: 265% (active)

Cc1onc(-c2ccccc2)c1C(=O)NNC(=S)NC(=O)c1ccc(F)cc1
activation: 636% (active)

COC(=O)c1ccc(C2C3=C(Nc4nnnn42)c2ccccc2OC3)cc1 (centres undefined)
outcome: inactive

O=C(CCN1CCc2ccccc2C(O)(c2ccccc2)C1)c1ccc2c(c1)OCCO2 (centres undefined)
activation: 192% (active)

CC(C)CC(=O)NC(=S)NNC(=O)c1cccc([N+](=O)[O-])c1
activation: 268% (active)

Fc1ccc2[nH]c3c(N4CCSCC4)ncnc3c2c1
activation: 252% (active)

O=C(Nc1ccccc1)c1nnsc1S(=O)(=O)c1ccc(Cl)cc1
activation: 210% (active)

COC(=O)c1ccc(COC(=O)C2CCN(S(=O)(=O)c3c(Cl)cccc3Cl)CC2)o1
outcome: inactive

COc1ccc(C(=O)NNC(=S)NC(=O)c2ccccc2)cc1
activation: 570% (active)
